# Measured values as given in ChEMBL document CHEMBL3988442, “University of Dundee, Small-Polar-MMV Screening Library” (2021).
# Hit rate of the full screen: of about 69,000 compounds, about 1,000 (1.4%) showed an effect of 50% or more. Only a selection was taken, and strong results are over-represented in it overall.
# Test system: Leishmania donovani
# Assay: Leishmania intramacrophage assay
# Type: functional, organism-based
# Set-up: scale not given: in the data most compounds retested in dose-response had high values
structure (smiles),measurement,setting,value
COc1c(CNCc2cccc(Cn3ccnc3)c2)c(C)nn1C,Percent Effect,"30 µM, 30.03 µM",57.06%
COc1c(CNCc2ccc(C(=O)N(C)C(C)C)cc2)c(C)nn1C,Percent Effect,30 µM,21.5%
O=C(CN1CCCC(c2ccc(C(=O)O)cc2)C1)NC1CC1 (configuration not stated),Percent Effect,"30 µM, 30.03 µM",23.13%
Cc1ccc2cc(C(=O)N3CCCC3Cn3cccn3)[nH]c2c1 (configuration not stated),Percent Effect,"30.3 µM, […]",22.94%
Cc1cnn(CCNCc2ccc(OCc3cccnc3)cc2)c1,Percent Effect,30 µM,27.42%
CN(C)C(=O)N1CCOCC2(CCN(c3ccccn3)C2)C1.O=C(O)C(F)(F)F (configuration not stated),Percent Effect,"30 µM, 30.03 µM",18.14%
O=S1(=O)c2ccccc2C(O)CN1CCO (configuration not stated),Percent Effect,"30.3 µM, […]",5.205%
CCN(CC)c1ccc2ccc(C(=O)O)cn12,Percent Effect,"30.3 µM, […]",18.9%
CCN(CC)c1ccc2ccc(C(=O)N3CCCCO3)cn12.O=C(O)C(F)(F)F,Percent Effect,"30.3 µM, […]",27.79%
Cc1nc(-c2ccc(S(=O)(=O)N3CCOCC3)cc2)co1,Percent Effect,"30.3 µM, […]",23.37%
Cc1nn(C)cc1CN1C[C@@H]2CC[C@H](C1)N(Cc1c(C)noc1C)C2=O,Percent Effect,"30.3 µM, […]",16.01%
CCCN1CCC(c2nc3ccc(-c4cccc(OC)c4)cn3n2)CC1.O=C(O)C(F)(F)F,Percent Effect,"30.3 µM, […]",66.14%
CCN1CCC(c2nc3ccc(NC(C)C)cn3n2)CC1.O=C(O)C(F)(F)F,Percent Effect,"30 µM, 30.03 µM",14.23%
CCCN1CCC(c2nc3ccc(-c4ccncc4)cn3n2)CC1.O=C(O)C(F)(F)F.O=C(O)C(F)(F)F,Percent Effect,"30.3 µM, […]",22.97%
CN1CCC(c2nc3ccc(-c4ccccc4)cn3n2)CC1.O=C(O)C(F)(F)F,Percent Effect,"30.3 µM, […]",26.64%
CCCN1CCC(c2nc3ccc(-c4cccc(F)c4)cn3n2)CC1.O=C(O)C(F)(F)F,Percent Effect,"30.3 µM, […]",49.02%
CN1CCC(c2nc3ccc(-c4cccc(F)c4)cn3n2)CC1.O=C(O)C(F)(F)F,Percent Effect,"30.3 µM, […]",56.26%
CCN1CCC(c2nc3ccc(NC4CCC4)cn3n2)CC1.O=C(O)C(F)(F)F,Percent Effect,"30.3 µM, […]",53.52%
CCCN1CCC(c2nc3ccc(-c4ccccc4)cn3n2)CC1.O=C(O)C(F)(F)F,Percent Effect,"30.3 µM, […]",22.28%
CC(=O)N1CCC(c2nc3ccc(NC4CCC4)cn3n2)CC1.O=C(O)C(F)(F)F,Percent Effect,"30.3 µM, […]",40.49%
Cc1cnn(CC2CN(CC(=O)N3CCc4ccccc43)CCO2)c1 (configuration not stated),Percent Effect,"30 µM, 30.03 µM",26.31%
CCCN(C(=O)c1cnns1)C1CCCN(Cc2ccccc2)C1 (configuration not stated),Percent Effect,"30.3 µM, […]",15.37%
CCn1c(C)cc(C(=O)NCc2cccc(S(=O)(=O)NC)c2)c1C,Percent Effect,"30.3 µM, […]",-2.214%
CN(Cc1ccccc1)C(=O)CCN1CCC2(CC1)[C@H](O)C[C@@H]2O,Percent Effect,"30.3 µM, […]",16.81%
C[C@@H]1CN(CCC(=O)N(C)Cc2ccccc2)CC[C@@]1(O)C1CCC1,Percent Effect,"30.3 µM, […]",-42.91%
C[C@@H]1CN(CCC(=O)N(C)Cc2ccccc2)C[C@@]1(O)C1CCC1,Percent Effect,"30.3 µM, […]",54.72%
CC(C)Nc1cccc(CC2CCN(C)C2)n1.O=CO (configuration not stated),Percent Effect,"30.3 µM, […]",8.612%
Cc1noc(C)c1CC(=O)NCC(C(C)C)N1CCOCC1 (configuration not stated),Percent Effect,"30.3 µM, […]",13.16%
CS(=O)(=O)N1C[C@@H]2CC[C@H](C1)N(C(=O)CCc1ccsc1)C2,Percent Effect,"30.3 µM, […]",42.41%
CC(C)C1SCC(=O)Nc2c1cnn2-c1ccc(Cl)cc1 (configuration not stated),Percent Effect,"30.3 µM, […]",63.84%
COc1ccc(-n2ncc3c2NC(=O)CSC3C(C)C)cc1 (configuration not stated),Percent Effect,"30.3 µM, […]",23.81%
CC(C)C1SCC(=O)Nc2c1cnn2-c1ccc(F)cc1 (configuration not stated),Percent Effect,"30.3 µM, […]",-10.63%
Cc1cc(C)c(CNC(=O)N2CCCN(C(=O)C(C)C)CC2)c(C)c1,Percent Effect,"30.3 µM, […]",-55.36%
COc1cc(NC2CCS(=O)(=O)C2)ncn1 (configuration not stated),Percent Effect,"30.3 µM, […]",-35.33%
Cc1nn(C)c(C)c1NC(=O)c1cccc(CN2CCS(=O)(=O)CC2)c1,Percent Effect,"30.3 µM, […]",17.24%
O=C(NCC1CCC1)c1cccc(CN2CCS(=O)(=O)CC2)c1,Percent Effect,"30.3 µM, […]",14.97%
CC(C)(C)NC(=O)c1cccc(CN2CCS(=O)(=O)CC2)c1,Percent Effect,"30.3 µM, […]",61.43%
CN1CCO[C@@H]2CN(S(=O)(=O)c3ccccc3)C[C@@H]2C1.O=C(O)C(F)(F)F,Percent Effect,"30.3 µM, […]",29.49%
OCC1CCCN1c1cc(NCc2ccccn2)ncn1 (configuration not stated),Percent Effect,"30.3 µM, […]",50.11%
OCC1CCCN1c1cc(NCCc2nccs2)ncn1 (configuration not stated),Percent Effect,"30.3 µM, […]",55.11%
OCC1CCCN1c1cc(NCCNc2cccnn2)ncn1 (configuration not stated),Percent Effect,"30.3 µM, […]",20.93%
OCC1CCCN1c1cc(NCCNc2ccccn2)ncn1 (configuration not stated),Percent Effect,"30 µM, 30.03 µM",16.04%
OCC1CCCN1c1cc(NCCc2ccccn2)ncn1 (configuration not stated),Percent Effect,"30.3 µM, […]",47.66%
OCC1CCCN1c1cc(NCCc2ccsc2)ncn1 (configuration not stated),Percent Effect,"30.3 µM, […]",-26.43%
NC(=O)[C@@H]1CCCN1C(=O)c1csc(-c2ccc(C(F)(F)F)cc2)n1,Percent Effect,"30.3 µM, […]",24.55%
CNC(=O)c1cc(OC)c(OC)cc1N(C)S(C)(=O)=O,Percent Effect,"30.3 µM, […]",-11.85%
COc1ccc(CCCC(=O)NCc2c(C)noc2C)cc1F,Percent Effect,"30.3 µM, […]",0.2518%
Cc1cc(C)cc(C(=O)NCc2ncnn2C)c1,Percent Effect,"30.3 µM, […]",-3.252%
COC(=O)CCNC(=O)c1nnn(-c2ccc(F)cc2)c1C1CC1,Percent Effect,"30.3 µM, […]",23.19%
COc1cccc(CNCc2ccc(F)c(Cl)c2)c1O,Percent Effect,"30.3 µM, […]",3.534%
COc1cccc(CNCc2ccccc2Cl)c1O,Percent Effect,"30.3 µM, […]",11.74%
COc1cccc(CNCc2ccc(F)cc2Cl)c1O,Percent Effect,"30.3 µM, […]",50.12%
